Mtb MenB inh – inhibitors of Mycobacterium tuberculosis MenB enzyme; inhibition, % (no concentration beside the values); 100,000 compounds, 0.43% hits; P9WNP5; MenB enzyme assay, absorbance read-out; in the data active = inhibition above about 21%, passing the limit was not always enough
MbtI inh – MbtI salicylate synthase inhibition | inhibition, % (no concentration beside the values) | purified MbtI enzyme, fluorescence intensity read-out | 100,000 compounds, 0.89% hits | P9WFX0; in the data active = inhibition mostly above about 56%, no sharp cut-off; inactive = mostly below about 77%
Polio RdRp inh – inhibitors of poliovirus RNA polymerase binding and polymerization. % elongation, % (compound at 16.7 µg/mL). P03300. poliovirus polymerase elongation, fluorescence polarization; stronger effect = lower value. 150,000 compounds, 0.66% hits; in the data active = % elongation below about 90%
Target sequence (P03300 1749-2209 limits assumed): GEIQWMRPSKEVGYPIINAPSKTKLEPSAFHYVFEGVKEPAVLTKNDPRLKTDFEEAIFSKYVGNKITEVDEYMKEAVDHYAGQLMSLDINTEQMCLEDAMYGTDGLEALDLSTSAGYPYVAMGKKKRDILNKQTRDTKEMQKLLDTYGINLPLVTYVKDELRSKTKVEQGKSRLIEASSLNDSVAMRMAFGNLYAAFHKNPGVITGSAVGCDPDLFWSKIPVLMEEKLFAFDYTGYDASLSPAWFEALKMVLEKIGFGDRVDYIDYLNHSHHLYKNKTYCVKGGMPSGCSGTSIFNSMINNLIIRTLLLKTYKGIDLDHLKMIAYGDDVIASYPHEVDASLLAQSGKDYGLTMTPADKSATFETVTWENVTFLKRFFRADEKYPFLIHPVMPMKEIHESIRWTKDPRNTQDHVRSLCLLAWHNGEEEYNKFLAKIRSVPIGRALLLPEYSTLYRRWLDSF
The depositor's hits bear a star; . = no result given; ! = not confirmed by another sample. Sampled rows, rich in hits. Any-hit rate of the full collection: about 1.4%.

SMILES	Mtb MenB inh	MbtI inh	Polio RdRp inh
O=C(O)CSCC(=O)Nc1ccccc1-c1ccccc1	14	2	101
CCCN(CCC)CCCNC(=O)c1cc2c(-c3ccc(OC)c(OC)c3)nn(C)c2s1	.	.	83*
Cc1sc(NC(=O)CN2C(=O)CCC2=O)c(C(N)=O)c1C	-20	44	105
CC(C)(C)NC(=O)Cc1ccccc1	38*	-16	102
Nc1cccc(Cl)c1O	-7	57*	101
N#Cc1c(Cl)nc(Cl)c(Cl)c1Cl	0	72	76*
O=C(Cc1ccccc1)Nc1c(C(=O)N2CCCCC2)cnn1-c1ccccc1	-17	.	103
CCN(CC)c1ccc(NC(=O)CCCN2C(=O)C(c3ccccc3)Oc3cccnc32)c(C)c1 (configuration not stated)	.	.	101
O=C(O)C1C2C=CC(C2)C1C(=O)N1CCC(Cc2ccccc2)CC1 (configuration not stated)	.	-9	.
CCC(C)N=Cc1c(O)n(-c2ccccc2)c(=O)[nH]c1=O (configuration not stated)	-3	102*	96
O=C(CCCN1CCNCC1)c1ccc(F)cc1	8	.	98
O=c1[nH]sc2ccccc12	51*	105	98
O=C(OCCCn1c(=O)[nH]c2ccccc21)c1ccc2c(c1)S(=O)(=O)c1ccccc1C2=O	-26	-16	103
CCNC(=O)CCOc1cccc(C)c1	2	0	52*
Cc1nc2c3ccccc3nc(NNC(=O)CCC(=O)NC3CCCC3)n2n1	2	0	100
Cc1nn(-c2ccccc2)c2sc(C(=O)N(Cc3ccccc3)Cc3ccccc3)cc12	-5	-3	102
COc1cc(/C=N/NC(N)=O)cc2sc(=O)oc12	-14	81*	99
O=C1N(Cc2ccccc2)C(c2ccccc2)C1(F)F (configuration not stated)	.	-1	101
O=C(CCc1c[nH]c2ccccc12)OCC(=O)c1cc2c3c(c1)CC(=O)N3CCC2	-9	-2	105
O=C(O)CCC(C(=O)O)N1C(=O)/C(=C/C=C/c2ccco2)SC1=S (configuration not stated)	-202	11	89*
CCc1ccccc1N(CC)C(=O)C(=O)Nc1ccc2nc3n(c(=O)c2c1)CCCCC3	.	.	108
c1ccc(CN2CCCC(c3ccccc3)C2)cc1 (configuration not stated)	.	-11	.
COc1ccc(CCNC(=S)N2CCCC(C(F)(F)F)C2)cc1 (configuration not stated)	-8	84*	80*
O=C(Nc1ccccc1C(=O)O)c1cc(S(=O)(=O)N2CCCC2)ccc1Cl	-4	.	102
O=C(OCN1C(=O)c2ccccc2C1=O)C1CCCN1S(=O)(=O)c1ccc(Cl)cc1 (configuration not stated)	-4	-7	103
SMILES	Mtb MenB inh	MbtI inh	Polio RdRp inh
CC1Cc2scc[n+]2-c2ccccc2N1C=O (configuration not stated)	100*	.	105
COC(=O)c1c(-c2ccccc2)csc1N	-19	59*	94
O=C(COc1ccc(Cl)cc1)Nc1sc2c(c1C(=O)Nc1cccc(Cl)c1)CCCC2	.	.	81*
c1ccc(Oc2cccc(CSc3nc4ccccc4o3)c2)cc1	-19	.	101
COc1ccc(-c2nc3c4ccccc4n(CC(=O)N4CCN(c5ccccc5F)CC4)c(=O)n3n2)cc1	.	.	98
Cc1cccc(NC(=S)Nc2ccc(N(C)C)cc2)c1	-19	16	99
CC(C)C/C(O)=C/c1nc2cc(Cl)ccc2oc1=O	85*	22	101
O=P(O)(Nc1ccccc1)Nc1ccccc1	-13	.	105
COc1ccc(CCNc2nc(Cl)nc(N3CC4CC(C3)c3cccc(=O)n3C4)n2)cc1OC (configuration not stated)	-11	.	104
c1ccc2nc(Sc3ncn[nH]3)c(Sc3ncn[nH]3)nc2c1	-16	.	85*
CN(Cc1nc2ccccc2c(=O)[nH]1)C(=O)c1nn(Cc2ccccc2)c(=O)c2ccccc12	3	11	104
CCCCC(CC)CN=C1NS(=O)(=O)c2ccccc21 (configuration not stated)	-10	.	96
COc1ccc(/C=N/n2cn[nH]c2=S)cc1OC	-27	-13	104
N#Cc1ccc(S(=O)(=O)N2CCNCC2)cc1	27*	-3	102
COc1ccc2c(c1)CC(NC(=O)Nc1ccc(Br)c(C)c1)CO2 (configuration not stated)	.	.	108
COc1ccc(-c2nc(CSCC(=O)O)c(C)o2)cc1	4	110	99
CCOC(=O)c1c(NC(=O)c2cc(-c3ccc(OC)c(OC)c3)on2)sc(C)c1C	.	.	103
CCC(C)(C)c1nnc(N)s1	5	99*	96
Cc1cccc(NC(=O)c2nc(S(C)(=O)=O)ncc2Cl)c1	.	.	103
O=C1CN(c2ccccc2)CC(=O)N1	-12	-11	100
O=S(=O)(NCC(c1cccs1)S(=O)(=O)c1ccccc1)c1ccc(F)c(C(F)(F)F)c1 (configuration not stated)	.	.	90
O=C1/C(=C\c2ccc(Br)o2)CC/C1=C/c1ccc(Br)o1	-38	42	43*
COCC(=O)Nc1ccccc1C(C)C	1	-7	98
CCOC(=O)c1sc(NC(=O)C2c3ccccc3Oc3ccccc32)c(C(=O)OCC)c1C	.	.	100
COC(=O)Cc1[nH]n(-c2nc3ccccc3s2)c(=O)c1C(C)=O	-11	.	107
SMILES	Mtb MenB inh	MbtI inh	Polio RdRp inh
O=C(CC12CC3CC(CC(C3)C1)C2)NCC(=O)N1CCN(Cc2ccccc2)CC1	-24	-10	104
C1C/C(=N/N=C2\CCCc3nonc32)c2nonc2C1	34	2	102
O=C(N/N=C1\CC(=O)c2ccccc21)c1ccc2c(c1)OCO2	-164	8	89
OCC(O)C(O)C(O)C(O)c1nc2ccccc2[nH]1 (configuration not stated)	-16	-12	62*
CC(O)c1cccc(NC(=O)C2C3C=CC(C3)C2C(=O)O)c1 (configuration not stated)	-11	-7	98
Cc1cccc(O)c1O	-14	86*	102
COc1cc2c(C(=O)N3CCCCC3C)cn(C)c(=O)c2cc1OC (configuration not stated)	6	-11	102
O=S(=O)(Cc1ccccc1)c1ccccc1	-11	-16	108
Cn1c(COc2ccccc2)n[nH]c1=S	-42	65*!	102
O=c1cc(-c2c(F)c(F)c(F)c(F)c2F)oc2c(F)c(F)c(F)c(F)c12	-31	29	90*
Cc1ccc(N2C(=O)C3C4C=CC(CNC(=S)NCc5ccccc5)(O4)C3C2=O)cc1 (configuration not stated)	-46	0	105
S=c1cc(-c2ccccc2)ss1	-9	94*	88*
Cc1cc(C)[nH]c(=S)n1	-19	6	104
CCn1c(C)nc2cc(S(N)(=O)=O)ccc21	.	-11	.
O=C(O)CCc1nnc2n(Cc3ccccc3Cl)c(=O)c3ccccc3n12	-25	1	100
COc1ccc(CN(Cc2cc(OC)c(OC)c(OC)c2)C(=O)C(C)(C)C)cc1	-33	-5	99
Nc1cc(=O)[nH]c2n[nH]c(=S)n12	33*	100*	101
Cc1ccc(S(=O)(=O)Nc2cc(Sc3ncn[nH]3)c(O)cc2C)cc1	3	54*	111
CCC(C)N1CCN(Cc2cc(OC)c(OC)cc2OC)CC1 (configuration not stated)	37*	4	102
CCN(C(=O)C1CCCN(c2ncnc3c2nc2n3CCCCC2)C1)c1cccc(C)c1 (configuration not stated)	.	.	106
CS(=O)(=O)CS(=O)(=O)NNc1ncc(C(F)(F)F)cc1Cl	-25	57*	104
COCc1cc(C)nc2sc(C(=O)OC)c(-n3cccc3)c12	-3	.	102
CCOC(=O)c1c(-c2ccccc2)csc1NC(=O)c1cc(-c2ccc(F)cc2)on1	.	.	89*
Cc1cc(C)c(C#N)c(SCC(=O)OC(C)C)n1	-24	-28	99
